From PubChem BioAssay AID504692 (The Scripps Research Institute Molecular Screening Center, 2011)
The whole screen tested about 340,000 compounds, of which about 2,000 (0.59%) were called active. The sample holds actives, similar compounds and a random draw of the others, so the mix is not that of the screen. Values without a mark were called inactive. No stated cut-off is given here; in the data, active means activation mostly above about 9.5% (no sharp cut-off); inactive means mostly below about 7.6%.

target: 5-hydroxytryptamine receptor 5A (Homo sapiens) (UniProt P47898); experiment: HTR5A agonists in luminescence cell assay, primary screen, counter-screen for OPRM1-OPRD1 heterodimer agonist project, full-deck HTS (AID 504692); settings: cell-based, at 9.3 µM, hits give high values;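 further: 0% = cells with vehicle only and 100% = reference agonist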
Sequence (P47898 whole entry, looked up): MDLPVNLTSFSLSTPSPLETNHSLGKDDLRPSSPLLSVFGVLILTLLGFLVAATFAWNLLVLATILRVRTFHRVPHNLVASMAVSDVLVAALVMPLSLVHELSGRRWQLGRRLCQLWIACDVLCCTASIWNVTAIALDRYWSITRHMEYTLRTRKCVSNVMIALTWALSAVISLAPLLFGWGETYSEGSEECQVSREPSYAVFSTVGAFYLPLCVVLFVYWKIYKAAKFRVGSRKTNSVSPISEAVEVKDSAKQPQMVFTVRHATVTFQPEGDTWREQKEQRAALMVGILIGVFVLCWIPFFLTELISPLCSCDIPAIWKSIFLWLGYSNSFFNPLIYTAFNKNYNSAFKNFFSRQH

For `COc1ccc(C(=O)NCc2ccc(C)cc2)cc1S(=O)(=O)N1CCCC1`, which activation is on record?
The activation was 5.16%.

With `OCCC1CN(Cc2cccc(OC3CCCC3)c2)CCN1Cc1ccsc1` (stereo unspecified) as the molecule, how does the activation read?
The activation was 0.37%.

`COc1ccc(/C=C(\C#N)c2c[nH]c3ccccc23)cc1` was tested. Which activation did it give?
Its activation is 19.6% (active).

How did the activation turn out when `CCc1nn(CCCC(=O)Nc2ccc(C)cc2C)c(=O)c2cc3occc3n12` was run?
The activation was 0.19%.

`COc1ccc(C(C#N)Nc2ccc(C)cc2)cc1` (stereo unspecified) was tested. Which activation did it give?
The activation was 2.71%.

`C/C(=N\NC(=O)CSc1nc2ccccc2c(=O)n1-c1ccccc1C)c1cccs1` was tested. Which activation did it give?
The activation was 9.42%.

How did the activation turn out when `Clc1ccc(CN2CCCCCC2)cc1Cl` was run?
Its activation is 1.18%.

With `COc1ccc(COC(=O)NC(C(=O)O)c2ccccc2)cc1` (stereo unspecified) as the molecule, how does the activation read?
The activation was -0.04%.

For `O=C(COC(=O)CSc1nnc(-c2ccc(Cl)cc2)o1)Nc1cc(Cl)cc(Cl)c1`, which activation is on record?
Its activation is 0.33%.

For `CCOC(=O)c1c(NC(=O)Cn2nc(C(F)(F)F)cc2C)sc2c1CCC2`, which activation is on record?
The activation was 12.1% (active).

How did the activation turn out when `CCSc1nc(-c2ccc(OC)cc2)cc(-c2ccc(OC)cc2)c1C#N` was run?
Its activation is 0.07%.

Which activation does the source give for `CCc1cc2c(NC(Cc3ccccc3)C(=O)O)ncnc2s1` (stereo unspecified) here?
The activation was -3.53%.

Which activation does the source give for `CN(CC(=O)Nc1ccc(S(=O)(=O)N2CCCC2)cc1)Cc1ccc(Cl)c(Cl)c1` here?
Its activation is -1.38%.

How did the activation turn out when `Cc1ccc(S(=O)(=O)/N=C(/Nc2ccc3[nH]c(=O)[nH]c3c2)c2ccccc2)cc1` was run?
The activation was 3.44%.

How did the activation turn out when `COc1cc2c(cc1OC)C1C(=O)c3cc(OS(C)(=O)=O)c(OC)cc3C1N(C)C2=O` (stereo unspecified) was run?
The activation was -2.76%.

For `CCCNC(=S)NC1CC2CCCC(C1)N2CC(C)C` (stereo unspecified), which activation is on record?
The activation was 4.6%.

For `NC(=O)N1CCCC1C(=O)Nc1ccc(Cl)c(Cl)c1` (stereo unspecified), which activation is on record?
Its activation is 1.66%.

How did the activation turn out when `CC1(C)Cc2cccc(OCC(N)=O)c2O1` was run?
Its activation is -7.5%.

For `Cc1nn(CC(=O)Nc2ccc3c(c2)OCO3)c(C)c1[N+](=O)[O-]`, which activation is on record?
The activation was 6.4%.

How did the activation turn out when `CCOC(=O)C(C)n1cnc2c(nnn2-c2ccc(F)cc2)c1=O` (stereo unspecified) was run?
Its activation is 0.23%.

For `COC(=O)C1=C(O)/C(=C/c2ccc(OCC(=O)Nc3ccccc3)cc2)N=C1C`, which activation is on record?
Its activation is -2.15%.

With `CCOc1ccc(S(=O)(=O)NCCCn2ccnc2)cc1NC(C)=O` as the molecule, how does the activation read?
Its activation is 2.78%.

How did the activation turn out when `Nc1ccc2nn(-c3ccc(Cl)cc3)nc2c1` was run?
The activation was 3.34%.

For `Cc1cc(-c2ccc(C)c(S(=O)(=O)NC(C)Cc3ccco3)c2)on1` (stereo unspecified), which activation is on record?
Its activation is 11.8% (active).

Which activation does the source give for `CC1CCN(S(=O)(=O)c2ccc3c(ccn3CC(=O)O)c2)CC1` here?
The activation was 9.91% (active).

`CC(=O)Nc1ccc(N2C(=O)C3C4CC(=O)C(c5ccccc54)C3C2=O)cc1` (stereo unspecified) was tested. Which activation did it give?
Its activation is -1.72%.

`COc1ccc(NC(=O)CN2C(=O)CSC2=O)cc1` was tested. Which activation did it give?
The activation was -1%.

Which activation does the source give for `Cc1cccc(CCNS(=O)(=O)c2ccc3c(c2)NC(=O)CO3)c1` here?
Its activation is -0.45%.

With `COc1ccc(CNC(=O)CN(Cc2ccccc2Cl)C(=O)c2csnn2)cc1` as the molecule, how does the activation read?
The activation was 0.86%.

Which activation does the source give for `CCOc1ccc2[nH]c(=O)c(CN(CCCO)C(C)=O)cc2c1` here?
The activation was 4.2%.

Which activation does the source give for `COc1ccc(/C=C(\NC(=O)c2ccc(OCC(C)C)cc2)C(=O)OCc2ccco2)cc1` here?
The activation was -0.73%.

Which activation does the source give for `O=C(NCC(F)(F)F)Nc1nnc(C(F)(F)F)s1` here?
The activation was 4%.

With `CCOC(=O)CC(=O)CSc1nc(-c2ccccc2)cc(-c2ccc(Cl)cc2)c1C#N` as the molecule, how does the activation read?
Its activation is 10.7% (active).

With `CCNS(=O)(=O)c1ccc(NC(=O)c2cncc(Br)c2)cc1` as the molecule, how does the activation read?
Its activation is 0.87%.

With `O=C(NCc1cccs1)c1cc(-c2ccccn2)nc2ccc(Br)cc12` as the molecule, how does the activation read?
Its activation is 12.8% (active).

Which activation does the source give for `CCCCOC(=O)NCN1C(=O)C2C3C=CC(C3)C2C1=O` (stereo unspecified) here?
The activation was 9.49% (active).

Which activation does the source give for `CN(CC(=O)NCc1ccc(Cl)cc1)S(=O)(=O)c1cccs1` here?
Its activation is 1.02%.

How did the activation turn out when `O=C(CSc1nnc(-c2ccc([N+](=O)[O-])cc2)o1)Nc1ccccn1` was run?
The activation was 0.96%.

With `CCOC(=O)C1C(c2ccc(O)cc2)NC(=O)NC1(O)C(F)(F)F` (stereo unspecified) as the molecule, how does the activation read?
Its activation is 3.08%.

Which activation does the source give for `Cc1ccc(CNC(=O)[C@@H](NC(=O)Cc2ccccc2)C(C)C)cc1` here?
Its activation is -1.89%.

How did the activation turn out when `COc1ccccc1C(=O)NCCC(=O)NC(C)CCc1ccccc1` (stereo unspecified) was run?
Its activation is 5.98%.

Which activation does the source give for `Cc1ccc2nc(-c3ccc(NC(=O)c4cccnc4)cc3)oc2c1` here?
Its activation is 1.12%.

How did the activation turn out when `Cc1c(C(=O)OCC(=O)N2CCCC2=O)oc2ccccc12` was run?
Its activation is 17.4% (active).

With `COc1cc2c(cc1NC(=O)COC(=O)/C=C/c1ccccc1)oc1ccccc12` as the molecule, how does the activation read?
Its activation is 1.5%.

How did the activation turn out when `Cc1ccc(/C=C2\CCn3c2nc2cc(C(=O)O)ccc2c3=O)c(C)c1` was run?
Its activation is 14.2% (active).

How did the activation turn out when `CCNS(=O)(=O)c1ccc(NC(=O)Nc2cccc(C(F)(F)F)c2)cc1` was run?
Its activation is 12.8% (active).

For `O=S(=O)(c1cccc(-c2nnc(SC(F)F)n2-c2ccccc2)c1)N1CCCCC1`, which activation is on record?
The activation was 0.34%.

How did the activation turn out when `COc1ccc(S(=O)(=O)NCc2ccc(C(=O)N(C)Cc3ccco3)cc2)cc1` was run?
The activation was 6.7%.

`O=C(NCC(c1cccs1)N1CCOCC1)c1cc(-c2ccccn2)nc2ccccc12` (stereo unspecified) was tested. Which activation did it give?
The activation was 1.25%.

Which activation does the source give for `CCOc1ccc(NC(=O)Nc2cc(C)on2)cc1` here?
Its activation is 14.5% (active).

With `O=C(Nc1ccccc1Cl)O/N=C(/c1ccccc1)c1ccccn1` as the molecule, how does the activation read?
Its activation is 12.7% (active).

With `CCOc1cc(/C=C2/N=C(c3ccc(C(C)(C)C)cc3)OC2=O)cc(Cl)c1OS(C)(=O)=O` as the molecule, how does the activation read?
Its activation is 13.3% (active).

With `COc1ccc2c(CC(=O)OCC(=O)Nc3ccccc3[N+](=O)[O-])coc2c1` as the molecule, how does the activation read?
Its activation is -1.41%.

With `CCc1c(C)c2c(C)[nH]nc2oc1=O` as the molecule, how does the activation read?
The activation was 2.29%.

Which activation does the source give for `O=C(COc1ccccc1)N1CCN=C1SCc1cccc(F)c1` here?
Its activation is 8.07%.

Which activation does the source give for `Cc1ccc(C(=O)NC2CCN(C(=O)Nc3ccccc3Cl)CC2)cc1` here?
The activation was -0.54%.

With `CCOC(=O)c1c(C)[nH]c(C(=O)OCC(=O)N2CCCC2=O)c1C` as the molecule, how does the activation read?
The activation was -3.02%.

With `COc1ccc(N)c(C)c1` as the molecule, how does the activation read?
The activation was 0.27%.

Which activation does the source give for `c1cc(-c2nn[nH]n2)ccc1CN1CCCCC1` here?
Its activation is 19.3% (active).

How did the activation turn out when `CCCOc1ccc(C(=O)C(CCC(CNCC)C(=O)c2ccc(OCCC)cc2)CNCC)cc1` (stereo unspecified) was run?
The activation was 19.9% (active).

With `CCOC(=O)c1[nH]c(C)c(C(=O)OCC(=O)N2c3ccccc3CC2C)c1C` (stereo unspecified) as the molecule, how does the activation read?
The activation was -1.22%.

Which activation does the source give for `Cc1ccc2nc(-c3ccncc3)cc(C(=O)Nc3ccc(OC(F)F)cc3)c2c1` here?
The activation was 1.14%.

With `COc1ccc(N(C(=O)c2cccnc2)S(=O)(=O)c2ccc(OC)c(OC)c2)cc1` as the molecule, how does the activation read?
The activation was 6.11%.

With `Cc1ccccc1NC(=O)CSc1ccc2nnc(-c3ccccn3)n2n1` as the molecule, how does the activation read?
The activation was -2.77%.

Which activation does the source give for `Fc1ccccc1-c1cc2cc3c(cc2cn1)OCO3` here?
The activation was 7.94%.

`Cc1cc(C)c(C)c(S(=O)(=O)Nc2ccc(O)cc2)c1C` was tested. Which activation did it give?
Its activation is 3.2%.

How did the activation turn out when `CC(C)CCN1CCN(Cc2ccc(C(F)(F)F)cc2)CC1CCO` (stereo unspecified) was run?
Its activation is -0.94%.

How did the activation turn out when `CC(C)OC(=O)c1c(NC(=O)c2ccco2)sc2c1CCCC2` was run?
The activation was 14.5% (active).

How did the activation turn out when `COc1ccc(-c2cc(=O)oc3cc(OCC(=O)N(C)C4CCS(=O)(=O)C4)ccc23)cc1` (stereo unspecified) was run?
The activation was 3.71%.

How did the activation turn out when `COc1cccc(-n2c(SCC(=O)NC3CCCCC3)nc3n[nH]c(C)c3c2=N)c1` was run?
The activation was 0.63%.

Which activation does the source give for `CN(CCOc1ccc(Br)cc1)CC(=O)Nc1cccc(S(=O)(=O)NC2=NCCC2)c1` here?
The activation was 12.7% (active).

Which activation does the source give for `O=C(O)COc1ccc(/C=N/O)cc1Br` here?
Its activation is 1.32%.

With `COCCCN1C(=O)c2ccc(C(=O)Nc3ccc(OC)cc3OC)cc2C1=O` as the molecule, how does the activation read?
The activation was -0.44%.

How did the activation turn out when `Cc1ccc(C(=O)N2CC(=O)Nc3ccccc32)o1` was run?
Its activation is -6.07%.

How did the activation turn out when `NS(=O)(=O)c1ccc(CNC(=S)NC(=O)c2ccco2)cc1` was run?
Its activation is -0.69%.

How did the activation turn out when `O=C(Nc1ccccc1Cc1ccccc1)c1ccc2c(c1)SC1=NS(=O)(=O)CCN12` was run?
Its activation is 6.02%.

With `COc1ccccc1CNC(=O)COn1nnc2ccc(S(=O)(=O)N3CCOCC3)cc21` as the molecule, how does the activation read?
The activation was -2.13%.

`O=C(CCc1nnc(Cc2ccc3c(c2)OCO3)o1)NCCc1ccccc1Cl` was tested. Which activation did it give?
The activation was 10.7% (active).

For `Cc1c(C(=O)N2CCCc3ccccc32)oc2ccccc12`, which activation is on record?
Its activation is 5.91%.

With `CCOc1cc(N2CCOCC2)c(OCC)cc1NC(=O)c1ccc(C)s1` as the molecule, how does the activation read?
The activation was 0.66%.

For `O=C(c1noc2c1CCCC2)N1CCc2ccccc2C1`, which activation is on record?
Its activation is 5.42%.

With `CC1CCN(CC(=O)Nc2nccs2)CC1` as the molecule, how does the activation read?
The activation was -1.58%.

For `CCOc1ccccc1NC(=O)CCS(=O)(=O)c1cccc2nsnc12`, which activation is on record?
The activation was 6.16%.

`Cc1cc(C)c(S(=O)(=O)N(C)CC(=O)NCC2CCCO2)c(C)c1` (stereo unspecified) was tested. Which activation did it give?
The activation was 8.59%.

For `CC(NC(=O)COc1ccc(-c2ccccc2)cc1)C1CCCO1` (stereo unspecified), which activation is on record?
Its activation is 4.73%.

With `COc1ccc(CN2CCCCC2C)cc1OC` (stereo unspecified) as the molecule, how does the activation read?
Its activation is -0.45%.

With `Cc1cccc(N2CCN(C(=O)CCS(=O)(=O)c3ccc4c(c3)NC(=O)C(C)S4)CC2)c1C` (stereo unspecified) as the molecule, how does the activation read?
Its activation is 2.41%.

`COc1ccc(S(=O)(=O)N2CCOC2CNC(=O)C(=O)NCc2ccncc2)cc1OC` (stereo unspecified) was tested. Which activation did it give?
The activation was 1.9%.

With `CCCn1c(SCC(=O)Nc2c(C)cccc2C)nnc1C(C)C` as the molecule, how does the activation read?
Its activation is -3.62%.

For `CCOc1ccc(CN2CCN(Cc3ccc(C)o3)CC2CCO)cc1` (stereo unspecified), which activation is on record?
The activation was -1.69%.

Which activation does the source give for `COc1cccc(C(=O)NNS(=O)(=O)c2ccc(F)cc2)c1` here?
Its activation is -2.33%.
